PubChem BioAssay (NCATS)
Records with an inconclusive call do not appear. The source made the active and inactive calls. Unless noted, calls come from the whole dose curve; as a rule, active = well fitted curve in the direction sought with a large enough effect; inconclusive = small, poorly fitted or top-dose-only effect, or another doubt; inactive = no such curve, though single readings can be large; an effect the other way counts as inactive or inconclusive. Bridge positions count the residues as written; N and C are the ends. Square brackets hold non-standard residues; d marks the D form. Peptide text beside a SMILES is read from it. Orn = NCCC[CH](N)C(=O)O; Mpa = O=C(O)CCS

Columns and labels:
[1] = Viability counterscreen for antagonist of constitutive androstane receptor (CAR) against the NCATS DSHEA and TCM libraries (AID 1794837);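 note: compound exposure lasted 24 h before viability reading; 0% is about no effect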
Procedure, shortened: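 HepG2-CYP2B6-hCAR cells (2,500/well) were allowed to attach for 5 h, then exposed to compounds with 48 uM CITCO for 24 h at 37C. Viability was read by CellTiter-Fluor fluorescence after 1 h.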

[2] = Viability counterscreen for agonist of constitutive androstane receptor (CAR) against the NCATS DSHEA and TCM libraries (AID 1794838); note: 0% is about no effect
Procedure, shortened: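 HepG2-CYP2B6-hCAR cells (2,500/well) attached 5 h, then got compounds plus 0.75 uM PK11195 final. After 24 h at 37C, viability read by CellTiter-Fluor fluorescence (Ex/Em 405/540 nm).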

[3] = biological target: Nuclear receptor subfamily 1 group I member 3 (Homo sapiens) (UniProt Q14994); test: Primary qHTS for agonist of constitutive androstane receptor (CAR) against the NCATS DSHEA and TCM libraries (AID 1794839);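 note: HepG2 cells expressing human CAR with a CYP2B6 reporter plus PK11195 antagonist; 0% is about no effect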
Procedure, shortened: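 HepG2-CYP2B6-hCAR cells (2,500/well) were attached for 5 h, then treated for 24 h at 37 °C with compounds plus 0.75 µM PK11195. Luciferase luminescence (ONE-Glo) was read, with CellTiter-Fluor viability (Ex/Em 405/540 nm).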

[4] = HepG2 viability counterscreen (readout 2: ATP content) against the NCATS DSHEA and TCM libraries (AID 1794840);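 note: HepG2 cells exposed to substances for about 24 h; 0% is about no effect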
Procedure, shortened: (§1)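 HepG2 cells (1,000 cells/well) attached ~4 h, then treated ~24 h at 37C with substances. Protease activity read by GF-AFC (25 uM final, 30 min, Ex/Em 380/510 nm); ATP content then by CellTiter-Glo luminescence.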

[5] = HepG2 viability counterscreen (readout 1: protease activity) against the NCATS DSHEA and TCM libraries (AID 1794841);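 note: cells exposed to compounds for about 24 h before the protease read; 0% is about no effect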
Procedure, shortened: as §1

[6] = biological target: Cytochrome P450 3A4 (Homo sapiens) (UniProt P08684); test: qHTS for inhibitors of CYP3A4 against the NCATS DSHEA and TCM libraries (AID 1919971);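 note: % is set by controls: 0 for no effect and ±100 for the full control effect; inhibition lowers luminescence from luciferin made by CYP3A4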
Procedure, shortened: (§2)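 Isoform-specific enzyme and substrate levels; enzyme-free wells as background. Reaction: 1x NADPH regenerating system, 30-45 min, room temperature, shielded from light; luminescent detection reagent added, 30 min.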

[7] = biological target: Cytochrome P450 2D6 (Homo sapiens) (UniProt P10635); test: qHTS for inhibitors of CYP2D6 against the NCATS DSHEA and TCM libraries (AID 1919972); note: % is set by controls: 0 for no effect and ±100 for the full control effect
Procedure, shortened: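 qHTS, concentration–response format with most substances from 19.5 nM. CYP2D6 + pro-luciferin substrate, 15 min with compound, then 1x NADPH regen, 30–45 min RT dark. Glo detection 30 min, luminescence. Quinidine control.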

[8] = biological target: Cytochrome P450 2C9 (Homo sapiens) (UniProt P11712); test: qHTS for inhibitors of CYP2C9 against the NCATS DSHEA and TCM libraries (AID 1919973);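 note: luminogenic pro-luciferin CYP2C9 substrate turned into luciferin with NADPH regeneration; series mostly up to about 34 µM; % is set by controls: 0 for no effect and ±100 for the full control effect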
Procedure, shortened: as §2

[9] = KB-3-1 P-gp reporter qHTS against the NCATS DSHEA and TCM libraries (AID 1919975); note: 0% is about no effect
Procedure, shortened: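 Parental KB-3-1 human cervical adenocarcinoma cells (500 cells/well, DMEM + 10% FBS) were treated with substances for ~72 h at 37C; viability was read by CellTiter-Glo luminescence.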

[10] = qHTS Counterscreen for compound interference against the NCATS DSHEA and TCM libraries (AID 1919978); conditions: firefly luciferase detection reagent interference, luminescence; note: % of control where 0% means no effect
Procedure, shortened: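 D-luciferin (1 uM final) or 100 mM potassium phosphate buffer alone was preincubated 15 min at RT with compounds (19.5 nM to 39.8 uM final). Luciferin detection reagent was then added and luminescence read after 30 min at RT.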

[11] = Dual reporter qHTS for agonist of Pregnane X Receptor (hPXR) against the NCATS DSHEA and TCM libraries: Fluorescence readout (AID 1920058); note: 0% is about no effect
Procedure, shortened: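 In this qHTS counter-read, reporter-bearing HepG2 cells in charcoal-stripped serum received substances for approximately 24 h before viability was assessed fluorometrically with CellTiter-Fluor.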

[12] = biological target: Nuclear receptor subfamily 1 group I member 2 (Homo sapiens) (UniProt O75469); test: Dual reporter qHTS for agonist of Pregnane X Receptor (hPXR) against the NCATS DSHEA and TCM libraries: Luminescence readout (AID 1920059); note: potency is the fitted concentration of half-maximal effect
Procedure, shortened: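 Luminescent PXR reporter read (ONE-Glo) after a CellTiter-Fluor viability read, following 24 h, 37C treatment of HepG2 cells stably carrying hPXR-Luc.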

[13] = Dual reporter qHTS for antagonist of Pregnane X Receptor (hPXR) against the NCATS DSHEA and TCM libraries: Fluorescence Readout (AID 1920061); note: 0% is about no effect
Procedure, shortened: (§3)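 hPXR-Luc HepG2 cells exposed 24 h at 37 C to compounds with 2 uM rifampicin in antagonist mode; luciferase luminescence measured by ONE-Glo, with CellTiter-Fluor viability read beforehand.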

[14] = biological target: Cytochrome P450 2C19 (Homo sapiens) (UniProt P33261); test: qHTS for inhibitors of CYP2C19 against the NCATS DSHEA and TCM libraries (AID 1919974);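 note: luminescence from luciferin released by CYP2C19 oxidation of a pro-luciferin substrate; % is set by controls: 0 for no effect and ±100 for the full control effect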
Procedure, shortened: as §2

[15] = biological target: Cytochrome P450 1A2 (Homo sapiens) (UniProt P05177); test: qHTS for inhibitors of CYPIA2 against the NCATS DSHEA and TCM libraries (AID 1919976);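 note: light from luciferin formed by CYP1A2 from a pro-luciferin substrate; series mostly up to about 37 µM; % is set by controls: 0 for no effect and ±100 for the full control effect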
Procedure, shortened: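 Furafylline served as the plate control. Compounds met CYP1A2 and pro-luciferin substrate 15 min before NADPH regeneration solution (1x) was added; after 30-45 min at RT, P450-Glo reagent was added for 30 min and luminescence was measured.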

[16] = biological target: Glutathione peroxidase 1 (Homo sapiens) (UniProt P07203); test: Primary qHTS Assay for Inhibitors of Recombinant Selenoprotein Glutathione Peroxidase 1 (GPX1) (AID 1845191); note: nearly all actives have a fitted effect of over 65% in size
Procedure, shortened: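 NADPH consumption tracked by fluorescence at 340/450 nm between t=0 and t=15 min, room temperature. Final mix: 10 nM GPX1, 100 nM glutathione reductase, 1 mM GSH, 0.5 mM NADPH, 0.5 mM cumene hydroperoxide, 0.01% BSA; 30 min compound–enzyme preincubation.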

[17] = biological target: Glucocorticoid receptor (Homo sapiens) (UniProt P04150); test: GR-EFC Redistribution (AID 451; calls by dose curve; note: potency is the fitted concentration of half-maximal effect); conditions: CHO-K1 GR-EFC translocation, beta-gal luminescence, 2 h
Procedure, shortened: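 Translocation of GR-ED fusion to nuclear EA restores b-gal, read by luminescence after 1 h room-temperature detection. Engineered CHO-K1 biosensor cells, 1,000/well, exposed 2 h at 37 C to titrations up to 46 uM final.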

[18] = biological target: Mitogen-activated protein kinase 10 (Mus musculus) (UniProt Q61831); test: JNK3 AlphaScreen Assay (AID 530; active = well fitted curve in either direction with a large enough effect, not every such curve was filed as active)
Procedure, shortened: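 Kinase buffer: 20 mM Tris-HCl pH 7.6, 10 mM MgCl2, 1 mM DTT, 0.1 mM Na3VO4, 0.01% Tween-20; ATP 10 uM. Substrate biotin-GST-cJun(1-79), enzyme from activated HepG2 lysates. Detection by Ser73 phospho-antibody AlphaScreen.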

[19] = biological target: Dual specificity protein kinase CLK4 (Homo sapiens) (UniProt Q9HAZ1); test: qHTS Assay for Inhibitors of CDC-like Kinase 4 (ADP-FP Assay) (AID 1795); note: series mostly up to about 50 µM; % is set by controls: 0 for no effect and ±100 for the full control effect; nearly all actives have a fitted effect of over 60% in size
Procedure, shortened: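 Recombinant human Clk4 (6.25 nM) phosphorylated RS repeat peptide (100 uM) with 1 uM ATP in Tris pH 7.5/MgCl2/EGTA/DTT/Triton buffer for one hour. ADP was quantified by Transcreener competitive fluorescence polarization against an ADP calibration curve.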

[20] = biological target: Nuclear receptor subfamily 1 group I member 2 (Homo sapiens) (UniProt O75469); test: Dual reporter qHTS for antagonist of Pregnane X Receptor (hPXR) against the NCATS DSHEA and TCM libraries: Luminescence Readout (AID 1920060);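 note: HepG2 cells carrying hPXR luciferase reporter stimulated with rifampicin at 2 µM; 0% is about no effect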
Procedure, shortened: as §3

Dual specificity protein kinase CLK4 (Homo sapiens), sequence (Q9HAZ1 whole entry, looked up): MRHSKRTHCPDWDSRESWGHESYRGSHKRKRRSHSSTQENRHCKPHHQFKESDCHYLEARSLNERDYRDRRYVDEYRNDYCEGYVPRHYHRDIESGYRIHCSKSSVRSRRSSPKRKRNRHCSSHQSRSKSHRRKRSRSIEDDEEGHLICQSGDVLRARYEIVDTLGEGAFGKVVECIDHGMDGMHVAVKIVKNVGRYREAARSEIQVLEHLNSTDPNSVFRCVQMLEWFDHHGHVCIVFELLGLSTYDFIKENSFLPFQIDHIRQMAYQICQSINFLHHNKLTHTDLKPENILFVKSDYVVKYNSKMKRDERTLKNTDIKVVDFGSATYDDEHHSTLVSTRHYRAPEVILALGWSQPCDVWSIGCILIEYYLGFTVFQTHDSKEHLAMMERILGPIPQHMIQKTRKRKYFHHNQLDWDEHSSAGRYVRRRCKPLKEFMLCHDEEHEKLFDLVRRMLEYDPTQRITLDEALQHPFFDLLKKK
Glutathione peroxidase 1 (Homo sapiens), sequence (P07203 whole entry, looked up): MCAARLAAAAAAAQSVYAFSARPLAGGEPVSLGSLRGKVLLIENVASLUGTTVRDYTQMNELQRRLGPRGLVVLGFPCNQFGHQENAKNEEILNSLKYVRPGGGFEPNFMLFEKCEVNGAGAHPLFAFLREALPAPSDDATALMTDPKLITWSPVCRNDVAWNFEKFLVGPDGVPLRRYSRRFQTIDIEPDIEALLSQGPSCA
Cytochrome P450 2C9 (Homo sapiens), sequence (P11712 whole entry, looked up): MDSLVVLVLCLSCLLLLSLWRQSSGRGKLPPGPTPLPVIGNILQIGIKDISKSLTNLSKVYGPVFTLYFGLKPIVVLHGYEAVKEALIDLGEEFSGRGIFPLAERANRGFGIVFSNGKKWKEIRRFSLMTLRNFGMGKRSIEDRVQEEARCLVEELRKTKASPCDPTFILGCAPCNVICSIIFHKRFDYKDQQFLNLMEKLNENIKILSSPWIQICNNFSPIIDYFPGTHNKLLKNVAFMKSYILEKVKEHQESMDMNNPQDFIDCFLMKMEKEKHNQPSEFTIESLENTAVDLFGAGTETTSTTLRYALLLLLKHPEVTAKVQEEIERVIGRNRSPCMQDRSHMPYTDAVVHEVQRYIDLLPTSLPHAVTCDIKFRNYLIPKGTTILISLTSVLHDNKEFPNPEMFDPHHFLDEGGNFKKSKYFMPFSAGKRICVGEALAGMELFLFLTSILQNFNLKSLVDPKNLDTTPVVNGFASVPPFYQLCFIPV
Cytochrome P450 2C19 (Homo sapiens), sequence (P33261 whole entry, looked up): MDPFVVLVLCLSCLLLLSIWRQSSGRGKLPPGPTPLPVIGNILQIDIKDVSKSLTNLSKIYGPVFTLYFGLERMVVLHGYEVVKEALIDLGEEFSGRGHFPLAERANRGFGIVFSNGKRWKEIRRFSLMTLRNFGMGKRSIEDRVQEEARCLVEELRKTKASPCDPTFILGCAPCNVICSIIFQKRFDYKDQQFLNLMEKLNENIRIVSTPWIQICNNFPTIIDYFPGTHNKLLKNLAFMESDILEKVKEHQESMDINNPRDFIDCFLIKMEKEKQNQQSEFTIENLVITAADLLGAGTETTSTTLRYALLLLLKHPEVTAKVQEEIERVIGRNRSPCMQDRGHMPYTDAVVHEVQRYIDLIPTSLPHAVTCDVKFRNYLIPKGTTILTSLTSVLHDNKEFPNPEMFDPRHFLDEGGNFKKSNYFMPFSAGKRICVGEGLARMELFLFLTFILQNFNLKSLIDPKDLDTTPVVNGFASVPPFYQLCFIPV
Cytochrome P450 1A2 (Homo sapiens), sequence (P05177 whole entry, looked up): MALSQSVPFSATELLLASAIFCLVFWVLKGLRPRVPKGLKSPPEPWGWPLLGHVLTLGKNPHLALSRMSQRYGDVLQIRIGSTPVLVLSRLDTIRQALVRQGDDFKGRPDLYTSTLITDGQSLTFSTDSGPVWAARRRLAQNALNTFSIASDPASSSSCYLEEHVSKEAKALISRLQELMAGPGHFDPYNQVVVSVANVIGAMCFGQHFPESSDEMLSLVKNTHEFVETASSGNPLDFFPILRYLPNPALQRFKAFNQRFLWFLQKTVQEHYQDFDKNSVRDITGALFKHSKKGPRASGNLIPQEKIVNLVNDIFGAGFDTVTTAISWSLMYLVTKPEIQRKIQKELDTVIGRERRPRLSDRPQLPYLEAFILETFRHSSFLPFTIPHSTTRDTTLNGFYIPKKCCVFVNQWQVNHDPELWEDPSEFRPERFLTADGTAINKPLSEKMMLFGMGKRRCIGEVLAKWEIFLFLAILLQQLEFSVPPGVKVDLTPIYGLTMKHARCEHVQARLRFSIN
Nuclear receptor subfamily 1 group I member 2 (Homo sapiens), sequence (O75469 whole entry, looked up): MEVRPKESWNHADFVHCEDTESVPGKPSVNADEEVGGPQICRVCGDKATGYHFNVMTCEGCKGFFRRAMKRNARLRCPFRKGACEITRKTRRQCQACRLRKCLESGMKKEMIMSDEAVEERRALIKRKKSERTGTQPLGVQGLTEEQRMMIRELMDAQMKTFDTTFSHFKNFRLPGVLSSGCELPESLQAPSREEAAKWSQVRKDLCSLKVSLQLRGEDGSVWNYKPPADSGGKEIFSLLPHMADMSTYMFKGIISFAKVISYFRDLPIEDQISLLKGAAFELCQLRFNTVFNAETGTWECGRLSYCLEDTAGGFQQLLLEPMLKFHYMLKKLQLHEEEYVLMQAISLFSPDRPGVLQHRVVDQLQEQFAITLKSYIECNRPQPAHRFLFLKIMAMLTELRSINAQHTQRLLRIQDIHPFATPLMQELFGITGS
Glucocorticoid receptor (Homo sapiens), sequence (P04150 whole entry, looked up, the tested form may be a part): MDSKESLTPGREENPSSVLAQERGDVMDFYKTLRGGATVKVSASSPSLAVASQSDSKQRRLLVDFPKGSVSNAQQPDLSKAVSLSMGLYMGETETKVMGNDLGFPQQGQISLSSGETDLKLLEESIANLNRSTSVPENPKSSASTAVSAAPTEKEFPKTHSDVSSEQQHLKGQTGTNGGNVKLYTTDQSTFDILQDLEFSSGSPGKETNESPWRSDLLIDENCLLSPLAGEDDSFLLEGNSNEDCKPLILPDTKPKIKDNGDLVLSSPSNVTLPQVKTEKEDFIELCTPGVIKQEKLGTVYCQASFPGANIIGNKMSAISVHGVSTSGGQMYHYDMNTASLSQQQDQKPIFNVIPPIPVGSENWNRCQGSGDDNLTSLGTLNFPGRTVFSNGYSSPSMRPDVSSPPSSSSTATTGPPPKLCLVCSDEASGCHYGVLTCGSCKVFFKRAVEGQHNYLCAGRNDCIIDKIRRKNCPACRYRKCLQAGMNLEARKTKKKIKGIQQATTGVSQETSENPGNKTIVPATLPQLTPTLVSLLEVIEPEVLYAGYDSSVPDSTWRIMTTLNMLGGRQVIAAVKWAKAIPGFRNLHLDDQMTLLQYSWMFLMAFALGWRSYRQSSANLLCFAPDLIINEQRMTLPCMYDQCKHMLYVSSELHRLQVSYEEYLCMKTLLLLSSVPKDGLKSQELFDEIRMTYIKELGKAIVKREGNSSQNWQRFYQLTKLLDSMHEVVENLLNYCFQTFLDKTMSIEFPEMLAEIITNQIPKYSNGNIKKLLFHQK
Cytochrome P450 3A4 (Homo sapiens), sequence (P08684 whole entry, looked up, canonical isoform): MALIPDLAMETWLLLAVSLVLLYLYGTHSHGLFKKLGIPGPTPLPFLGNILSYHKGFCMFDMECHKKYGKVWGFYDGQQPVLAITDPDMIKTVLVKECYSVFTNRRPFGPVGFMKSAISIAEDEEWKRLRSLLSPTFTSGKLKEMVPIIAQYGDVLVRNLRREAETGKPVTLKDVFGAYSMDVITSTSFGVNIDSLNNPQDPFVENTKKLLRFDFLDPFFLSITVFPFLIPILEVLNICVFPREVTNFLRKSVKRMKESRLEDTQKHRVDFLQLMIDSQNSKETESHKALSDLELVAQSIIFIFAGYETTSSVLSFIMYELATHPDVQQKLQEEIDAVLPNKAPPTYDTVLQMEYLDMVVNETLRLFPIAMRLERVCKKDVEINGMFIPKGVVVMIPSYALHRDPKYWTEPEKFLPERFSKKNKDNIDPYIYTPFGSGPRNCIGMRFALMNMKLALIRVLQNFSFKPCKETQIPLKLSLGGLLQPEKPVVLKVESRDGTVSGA
Cytochrome P450 2D6 (Homo sapiens), sequence (P10635 whole entry, looked up): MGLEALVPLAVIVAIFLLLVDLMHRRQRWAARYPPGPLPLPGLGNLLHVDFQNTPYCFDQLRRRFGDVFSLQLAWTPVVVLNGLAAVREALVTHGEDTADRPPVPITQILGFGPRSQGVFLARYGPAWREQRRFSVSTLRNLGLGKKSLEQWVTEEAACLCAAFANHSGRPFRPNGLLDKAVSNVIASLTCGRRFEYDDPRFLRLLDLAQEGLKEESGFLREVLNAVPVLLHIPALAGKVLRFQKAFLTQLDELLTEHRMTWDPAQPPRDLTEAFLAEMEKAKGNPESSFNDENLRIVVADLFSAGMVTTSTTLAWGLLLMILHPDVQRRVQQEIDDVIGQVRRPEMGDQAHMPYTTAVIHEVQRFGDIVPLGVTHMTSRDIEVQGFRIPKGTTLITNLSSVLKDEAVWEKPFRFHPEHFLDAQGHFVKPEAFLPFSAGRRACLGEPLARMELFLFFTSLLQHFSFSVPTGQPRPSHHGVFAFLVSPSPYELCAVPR
Nuclear receptor subfamily 1 group I member 3 (Homo sapiens), sequence (Q14994 whole entry, looked up): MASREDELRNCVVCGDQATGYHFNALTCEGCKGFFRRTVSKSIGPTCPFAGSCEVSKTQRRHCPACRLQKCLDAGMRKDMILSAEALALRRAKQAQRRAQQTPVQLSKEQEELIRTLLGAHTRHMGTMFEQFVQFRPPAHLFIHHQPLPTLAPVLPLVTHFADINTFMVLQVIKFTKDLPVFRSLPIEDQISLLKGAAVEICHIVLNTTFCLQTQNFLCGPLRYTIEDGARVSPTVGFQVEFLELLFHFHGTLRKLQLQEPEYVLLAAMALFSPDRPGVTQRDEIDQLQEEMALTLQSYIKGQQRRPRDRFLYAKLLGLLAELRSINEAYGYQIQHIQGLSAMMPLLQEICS

C=C1C[C@@]23CC[C@H]4[C@](C)(CCC[C@]4(C)C(=O)O[C@@H]4O[C@H](CO)[C@@H](O)[C@H](O)[C@H]4O)[C@@H]2CC[C@]1(O[C@H]1O[C@@H](CO)[C@H](O)[C@@H](O)[C@@H]1O)C3
inactive: outcome [1] | outcome [2] | Potency [3] | outcome [4] | outcome [5] | Potency [6] | Potency [7] | Potency [8] | outcome [9] | max response [10] 3.88% | outcome [11] | Potency [12] | outcome [13]

CCCCCC(=O)O
inactive: outcome [4] | outcome [5] | Potency [6] | Potency [7] | Potency [8] | Potency [14] | outcome [9] | Potency [15] | max response [10] -1.64% | outcome [11] | Potency [12] | outcome [13]

CCc1ccc(Nc2c(F)c(F)cc(F)c2F)c(CC(=O)O)c1
inactive: Potency [16]

COc1cc2oc(-c3ccccc3)cc(=O)c2c(OC)c1OC
inactive: Potency [16]

Cc1ccccc1-c1ccc2ncnc(NCCN3CCOCC3)c2c1
inactive: Potency [17] > 46 µM | Potency [18] | Potency [19]

CN(C)c1nc(-c2cccc(NS(C)(=O)=O)c2)nc2ccccc12
inactive: Potency [17] > 46 µM | Potency [18] | Potency [19]

CNCCN1CCC(OCc2ccccc2)CC1
inactive: Potency [16]

O=c1cnc2cnc(N3CCOCC3)nc2n1Cc1cccs1
inactive: Potency [17] > 46 µM | Potency [18] | Potency [19]

Cc1ccc(O)c(O)c1
active: Potency [12] 50.1 µM
inactive: outcome [2] | outcome [4] | outcome [5] | Potency [6] | Potency [7] | Potency [8] | Potency [14] | outcome [9] | Potency [15] | max response [10] -0.684% | outcome [11]

CC1(C)C[C@H]1C(=O)N/C(=C\CCCCSC[C@@H](N)C(=O)O)C(=O)O
inactive: Potency [16]

CN(C)c1ccc(-c2cncnc2NCCc2cnc[nH]2)cc1
inactive: Potency [17] > 46 µM | Potency [18] | Potency [19]

C=CCc1ccc(OC)c(OC)c1
inactive: Potency [18] | outcome [4] | outcome [5] | Potency [6] | Potency [7] | Potency [8] | Potency [14] | outcome [9] | max response [10] -1.2% | outcome [11] | Potency [12] | outcome [13]

CCOc1ccc(CC2NC(=O)CCSSCC(C(=O)N3CCCC3C(=O)NC(CCCN)C(=O)NCC(N)=O)NC(=O)C(CC(N)=O)NC(=O)C(C(C)O)NC(=O)C(C(C)CC)NC2=O)cc1 (stereo not drawn) ([Mpa]Y(Et)ITNCP[Orn]G-NH2; disulfide 1-6; configuration not given here)
inactive: Potency [16]

CNc1ncncc1-c1ccccc1CN(C)C
inactive: Potency [17] > 46 µM | Potency [18] | Potency [19]

CC(C)=CCC[C@](C)(O[C@@H]1O[C@H](CO)[C@@H](O)[C@H](O)[C@H]1O)[C@H]1CC[C@]2(C)[C@@H]1[C@H](O)C[C@@H]1[C@@]3(C)CC[C@H](O)C(C)(C)[C@@H]3[C@@H](O[C@@H]3O[C@H](CO)[C@@H](O)[C@H](O)[C@H]3O)C[C@]12C
inactive: outcome [1] | outcome [2] | outcome [4] | Potency [6] | Potency [7] | Potency [8] | Potency [14] | outcome [9] | Potency [15] | max response [10] 2.82% | outcome [11] | Potency [12] | outcome [20] | outcome [13]
